Data published in the supplement of paper PMC10849652.
Of roughly 7,900 targets only a part is listed; those with a hit were picked by preference. About 0.6% of all pairs of compound and target were hits. Values without a mark were called inactive.

Columns and labels:
Experiment in all cases: log2 fold change, soluble protein after heating vs DMSO (PISA); higher = thermal stabilisation; K562 cells, 10 uM, 30 min; active = over 0.2 and 3.5 SD of the protein, either way, in both replicates (recomputed)
[1] = compound: C#Cc1cccc(Nc2ncnc3cc(OCCOC)c(OCCOC)cc23)c1 [erlotinib]
Summary of the method: (§1)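 K562 cells at 2×10^6 cells/mL were treated for 30 min with 10 μM compound, and aliquots were heated for 3 min over 48°C-58°C before pooling. Extraction used PBS with 0.5% NP-40 at 4°C, and soluble protein was the supernatant after 21,000xg for 90 min, measured by TMTpro 16plex LC-MS/MS with channel sums equalised. Thermal stability values, relative to control samples and from duplicates, are log2 fold changes.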

[2] = compound: C/C(=N\NC(=O)C1=CC(=CC=C1)S(=O)(=O)N2CCOCC2)/C3=C(C=CC(=C3)Cl)O
Summary of the method: as §1

[3] = compound: C1=CC(=C(C=C1Cl)C2=NC3=NC=CN=C3C(=N2)NC4=CC=NC=C4)F
Summary of the method: as §1

[4] = compound: C1=CC(=CC=C1C2=NC3=C(N2)C=C(C=C3)C(=O)N)OC4=CC=C(C=C4)Cl
Summary of the method: as §1

[5] = compound: C1=CC2=C(C=CC(=C2)/C=C\3/C(=O)NC(=NCC4=CC=CS4)S3)N=C1
Summary of the method: as §1

[6] = compound: C1=CC2=NC=CN=C2C=C1/C=C/3\C(=O)NC(=O)S3
Summary of the method: as §1

[7] = compound: C1=CC=C(C=C1)C2=NC(=C(N2)C3=CC=NC=C3)C4=CC(=C(C=C4)Cl)O
Summary of the method: as §1

[8] = compound: C1=CC=C2C(=C1)C3=NNC4=CC=CC(=C43)C2=O
Summary of the method: as §1

[9] = compound: C1CCN(C1)C(=O)NC2=CC=CC(=C2)NC3=NC=C(C(=N3)NCCC4=CN=CN4)Br
Summary of the method: as §1

[10] = compound: C1CN(CCC1(CC2=CC=C(C=C2)Cl)N)C3=NC=NC4=C3C=CN4
Summary of the method: as §1

[11] = compound: C1COCCN1CCN2C3=CC=CC=C3N=C2NC(=O)C4=CC(=CC=C4)[N+](=O)[O-] [IRAK-1-4 Inhibitor I]
Summary of the method: as §1

[12] = compound: C=CC(=O)N1CCC[C@@H](n2nc(-c3ccc(Oc4ccccc4)cc3)c3c(N)ncnc32)C1 [ibrutinib]
Summary of the method: as §1

[13] = compound: CC(=O)c1cnc2ccc(-c3cc(Cl)c(O)c(Cl)c3)nc2c1N[C@H]1CC[C@H](CN(C)C)CC1
Summary of the method: as §1

[14] = compound: CC(C)(C)Cn1c(N)nc2ccc(-c3[nH]c(C(C)(C)C)nc3-c3ccc(F)cc3)nc21 [ralimetinib]
Summary of the method: as §1

[15] = compound: CC(C)(O)CC(=O)NCCn1ccc2ncnc(Nc3ccc(Oc4cccc(C(F)(F)F)c4)c(Cl)c3)c21
Summary of the method: as §1

[16] = compound: CC(C)C1=C2N=C(C=C(N2N=C1)NCC3=CC=CC=C3)NCCCCCCN
Summary of the method: as §1

[17] = compound: CC(C)C[C@@H](C=O)NC(=O)[C@H](CC(C)C)NC(=O)[C@H](CC(C)C)NC(=O)OCc1ccccc1
Summary of the method: as §1

[18] = compound: CC(C)N(C[C@H]1O[C@@H](n2cnc3c(N)ncnc32)[C@H](O)[C@@H]1O)[C@H]1C[C@@H](CCc2nc3cc(C(C)(C)C)ccc3[nH]2)C1 [pinometostat]
Summary of the method: as §1

[19] = compound: CC1=C(C(CC(=O)N1)C2=CC=C(C=C2)C(F)(F)F)C(=O)NC3=C(C=C4C(=C3)C=NN4)F
Summary of the method: as §1

[20] = compound: CC1=C(C2=C(C=C1)C(=O)C3=CC=CC=C3N2CCCN)C
Summary of the method: as §1

Sequence of UniProt Q15008 (Q15008 whole entry, looked up): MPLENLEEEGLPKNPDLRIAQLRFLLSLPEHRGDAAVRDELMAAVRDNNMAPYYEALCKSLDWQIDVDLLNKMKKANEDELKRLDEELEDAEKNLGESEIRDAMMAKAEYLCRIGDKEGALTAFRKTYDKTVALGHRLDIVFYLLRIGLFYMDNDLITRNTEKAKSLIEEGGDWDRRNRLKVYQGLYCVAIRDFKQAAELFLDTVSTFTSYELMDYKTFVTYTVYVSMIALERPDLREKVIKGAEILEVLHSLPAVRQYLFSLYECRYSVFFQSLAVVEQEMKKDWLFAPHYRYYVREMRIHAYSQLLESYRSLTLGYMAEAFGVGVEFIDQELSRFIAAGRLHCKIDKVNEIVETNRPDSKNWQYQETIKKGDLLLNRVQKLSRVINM
Sequence of UniProt Q8WXF1 (Q8WXF1 whole entry, looked up): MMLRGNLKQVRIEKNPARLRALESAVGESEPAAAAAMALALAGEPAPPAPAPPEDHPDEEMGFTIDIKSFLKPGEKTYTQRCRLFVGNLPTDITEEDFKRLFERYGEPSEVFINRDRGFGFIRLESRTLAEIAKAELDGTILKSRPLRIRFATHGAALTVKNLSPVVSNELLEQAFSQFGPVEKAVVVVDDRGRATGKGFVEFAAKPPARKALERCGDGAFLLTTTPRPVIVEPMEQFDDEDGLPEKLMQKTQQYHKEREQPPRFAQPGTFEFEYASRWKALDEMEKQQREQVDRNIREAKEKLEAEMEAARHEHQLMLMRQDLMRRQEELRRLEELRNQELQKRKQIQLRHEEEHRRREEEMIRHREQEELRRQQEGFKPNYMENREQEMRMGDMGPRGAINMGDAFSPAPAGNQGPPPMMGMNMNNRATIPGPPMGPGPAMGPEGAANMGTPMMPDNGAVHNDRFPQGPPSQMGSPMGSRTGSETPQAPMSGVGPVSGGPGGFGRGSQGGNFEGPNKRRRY
Sequence of UniProt Q05209 (Q05209 whole entry, looked up): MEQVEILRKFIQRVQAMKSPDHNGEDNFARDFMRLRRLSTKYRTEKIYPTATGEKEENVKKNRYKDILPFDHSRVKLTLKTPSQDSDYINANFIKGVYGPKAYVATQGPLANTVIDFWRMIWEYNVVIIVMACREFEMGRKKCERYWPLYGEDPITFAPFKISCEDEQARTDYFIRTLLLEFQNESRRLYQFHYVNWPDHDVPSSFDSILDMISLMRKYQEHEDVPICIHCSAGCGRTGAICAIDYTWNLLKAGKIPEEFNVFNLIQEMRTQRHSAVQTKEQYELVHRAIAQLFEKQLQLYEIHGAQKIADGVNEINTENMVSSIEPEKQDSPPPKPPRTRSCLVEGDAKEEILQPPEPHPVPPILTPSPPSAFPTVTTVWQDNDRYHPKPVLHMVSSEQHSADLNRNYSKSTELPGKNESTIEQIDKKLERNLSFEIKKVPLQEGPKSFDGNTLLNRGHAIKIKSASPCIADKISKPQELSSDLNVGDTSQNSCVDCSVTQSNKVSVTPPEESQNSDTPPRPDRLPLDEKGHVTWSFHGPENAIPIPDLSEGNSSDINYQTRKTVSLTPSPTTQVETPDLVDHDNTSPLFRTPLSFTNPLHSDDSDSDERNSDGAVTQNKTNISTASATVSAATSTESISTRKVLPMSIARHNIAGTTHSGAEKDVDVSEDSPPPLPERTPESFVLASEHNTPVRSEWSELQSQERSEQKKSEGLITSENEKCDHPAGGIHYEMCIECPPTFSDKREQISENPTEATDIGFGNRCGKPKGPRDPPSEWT
Sequence of UniProt O60925 (O60925 whole entry, looked up): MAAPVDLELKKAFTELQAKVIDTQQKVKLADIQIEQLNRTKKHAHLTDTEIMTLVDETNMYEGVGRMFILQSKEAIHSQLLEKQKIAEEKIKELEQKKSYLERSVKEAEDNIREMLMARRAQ
Sequence of UniProt P28340 (P28340 whole entry, looked up): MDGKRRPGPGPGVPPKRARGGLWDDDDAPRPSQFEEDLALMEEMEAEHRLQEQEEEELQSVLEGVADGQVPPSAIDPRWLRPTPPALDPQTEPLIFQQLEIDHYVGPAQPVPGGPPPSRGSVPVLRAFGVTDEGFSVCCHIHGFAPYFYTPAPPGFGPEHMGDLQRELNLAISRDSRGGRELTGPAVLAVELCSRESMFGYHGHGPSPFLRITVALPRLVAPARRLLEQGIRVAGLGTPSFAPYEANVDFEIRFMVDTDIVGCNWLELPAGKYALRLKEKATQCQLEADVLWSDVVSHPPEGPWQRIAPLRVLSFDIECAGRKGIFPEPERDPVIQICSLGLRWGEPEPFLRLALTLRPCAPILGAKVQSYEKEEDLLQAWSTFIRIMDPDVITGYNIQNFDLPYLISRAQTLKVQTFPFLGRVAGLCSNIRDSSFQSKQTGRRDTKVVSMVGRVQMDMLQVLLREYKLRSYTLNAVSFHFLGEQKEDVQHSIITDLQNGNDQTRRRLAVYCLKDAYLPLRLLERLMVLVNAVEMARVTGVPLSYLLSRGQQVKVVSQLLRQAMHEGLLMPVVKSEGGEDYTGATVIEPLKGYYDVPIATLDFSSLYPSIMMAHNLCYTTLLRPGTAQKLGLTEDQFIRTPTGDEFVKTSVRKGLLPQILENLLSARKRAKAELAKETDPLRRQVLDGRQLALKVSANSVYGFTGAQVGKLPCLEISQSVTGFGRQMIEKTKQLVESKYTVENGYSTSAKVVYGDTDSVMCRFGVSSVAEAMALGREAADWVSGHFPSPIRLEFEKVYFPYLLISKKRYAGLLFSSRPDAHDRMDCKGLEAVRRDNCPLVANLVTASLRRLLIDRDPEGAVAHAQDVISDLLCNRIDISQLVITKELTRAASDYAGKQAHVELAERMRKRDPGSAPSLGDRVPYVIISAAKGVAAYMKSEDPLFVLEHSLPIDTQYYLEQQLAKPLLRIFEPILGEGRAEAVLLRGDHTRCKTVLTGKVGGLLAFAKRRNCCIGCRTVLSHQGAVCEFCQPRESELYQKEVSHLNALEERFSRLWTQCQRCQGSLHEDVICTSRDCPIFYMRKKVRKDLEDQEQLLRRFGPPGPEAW
Sequence of UniProt Q13131 (Q13131 whole entry, looked up): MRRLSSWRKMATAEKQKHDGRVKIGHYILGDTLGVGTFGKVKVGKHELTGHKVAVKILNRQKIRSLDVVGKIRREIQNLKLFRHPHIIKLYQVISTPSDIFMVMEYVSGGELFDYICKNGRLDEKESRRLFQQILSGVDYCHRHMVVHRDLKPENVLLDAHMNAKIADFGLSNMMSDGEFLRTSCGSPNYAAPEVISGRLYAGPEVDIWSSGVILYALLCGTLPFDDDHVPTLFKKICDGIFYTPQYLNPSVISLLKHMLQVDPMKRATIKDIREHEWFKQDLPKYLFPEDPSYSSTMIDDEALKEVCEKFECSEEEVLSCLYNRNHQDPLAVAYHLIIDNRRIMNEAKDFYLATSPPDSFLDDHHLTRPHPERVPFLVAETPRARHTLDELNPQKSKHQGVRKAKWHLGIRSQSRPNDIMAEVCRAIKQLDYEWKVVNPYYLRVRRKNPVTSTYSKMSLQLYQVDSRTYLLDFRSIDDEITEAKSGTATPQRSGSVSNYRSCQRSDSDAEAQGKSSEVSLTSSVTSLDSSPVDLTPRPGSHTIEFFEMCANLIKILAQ
Sequence of UniProt Q8NAV1 (Q8NAV1 whole entry, looked up): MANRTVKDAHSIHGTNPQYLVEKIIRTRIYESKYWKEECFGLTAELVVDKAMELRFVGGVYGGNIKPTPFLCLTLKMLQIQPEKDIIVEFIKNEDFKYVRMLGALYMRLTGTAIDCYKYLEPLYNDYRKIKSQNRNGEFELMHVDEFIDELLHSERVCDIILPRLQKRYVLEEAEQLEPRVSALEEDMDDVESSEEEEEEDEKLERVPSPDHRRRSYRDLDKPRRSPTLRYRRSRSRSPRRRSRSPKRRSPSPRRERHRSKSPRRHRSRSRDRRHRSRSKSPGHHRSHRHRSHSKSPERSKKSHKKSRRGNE
Sequence of UniProt P11498 (P11498 whole entry, looked up): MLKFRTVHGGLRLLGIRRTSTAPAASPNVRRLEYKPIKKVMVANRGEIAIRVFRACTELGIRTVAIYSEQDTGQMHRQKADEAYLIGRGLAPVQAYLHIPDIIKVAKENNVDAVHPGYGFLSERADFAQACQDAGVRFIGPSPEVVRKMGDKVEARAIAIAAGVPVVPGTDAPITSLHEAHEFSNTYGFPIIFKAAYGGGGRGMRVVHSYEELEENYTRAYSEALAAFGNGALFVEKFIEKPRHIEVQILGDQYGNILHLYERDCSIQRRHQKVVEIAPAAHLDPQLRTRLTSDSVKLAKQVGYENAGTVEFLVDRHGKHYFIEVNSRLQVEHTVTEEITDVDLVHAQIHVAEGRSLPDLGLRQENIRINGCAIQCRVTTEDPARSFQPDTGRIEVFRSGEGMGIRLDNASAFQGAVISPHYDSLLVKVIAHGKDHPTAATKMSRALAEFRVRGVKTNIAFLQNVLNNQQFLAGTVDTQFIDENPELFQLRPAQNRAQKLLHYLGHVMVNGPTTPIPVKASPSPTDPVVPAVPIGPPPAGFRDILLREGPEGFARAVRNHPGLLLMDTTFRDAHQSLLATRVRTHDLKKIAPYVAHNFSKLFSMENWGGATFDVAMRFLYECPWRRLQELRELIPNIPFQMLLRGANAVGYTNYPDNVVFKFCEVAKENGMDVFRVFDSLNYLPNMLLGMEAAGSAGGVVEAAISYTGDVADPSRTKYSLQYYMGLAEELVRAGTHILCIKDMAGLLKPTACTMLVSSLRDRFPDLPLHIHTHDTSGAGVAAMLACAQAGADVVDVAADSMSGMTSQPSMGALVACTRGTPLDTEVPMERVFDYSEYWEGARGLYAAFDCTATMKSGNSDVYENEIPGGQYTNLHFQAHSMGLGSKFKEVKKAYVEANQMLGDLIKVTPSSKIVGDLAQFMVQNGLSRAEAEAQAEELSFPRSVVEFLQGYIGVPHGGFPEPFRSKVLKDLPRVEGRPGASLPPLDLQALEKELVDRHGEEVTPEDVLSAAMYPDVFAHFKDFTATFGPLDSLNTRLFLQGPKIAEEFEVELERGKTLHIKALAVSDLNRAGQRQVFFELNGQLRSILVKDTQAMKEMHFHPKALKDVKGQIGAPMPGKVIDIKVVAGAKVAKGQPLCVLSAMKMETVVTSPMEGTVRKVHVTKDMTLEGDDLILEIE

Target	log2 fold change [1]	log2 fold change [2]	log2 fold change [3]	log2 fold change [4]	log2 fold change [5]	log2 fold change [6]	log2 fold change [7]	log2 fold change [8]	log2 fold change [9]	log2 fold change [10]	log2 fold change [11]	log2 fold change [12]	log2 fold change [13]	log2 fold change [14]	log2 fold change [15]	log2 fold change [16]	log2 fold change [17]	log2 fold change [18]	log2 fold change [19]	log2 fold change [20]
POLR2D (UniProt O15514)	-0.153	-0.048	0.138	0.204	0.06	0.087	-0.049	-0.011	0.058	0.064	0.042	0.082	0.346 (active)	-0.012	-0.006	0.374 (active)	-0.009	-0.026	-0.02	0.26
PSMD12 (UniProt O00232)	-0.064	0	-0.017	-0.003	-0.023	-0.016	0.009	0.066	-0.042	-0.049	-0.055	-0.022	0.03	0.004	-0.01	0	-0.251 (active)	0.03	0.007	0.015
POLD1 (UniProt P28340)	0.063	0.039	-0.009	-0.016	0.023	-0.024	0.05	-0.058	-0.02	-0.022	-0.009	0.021	-0.081	-0.02	-0.085	-0.12	0.11	0.024	-0.005	-0.011
PMM2 (UniProt O15305)	0.03	-0.034	0.008	-0.02	0.023	0.003	-0.014	-0.019	-0.004	0.05	0.025	-0.025	0.012	-0.1	0.009	0.089	-0.032	-0.029	0.012	-0.015
PHAX (UniProt Q9H814)	-0.004	0.042	0.045	0.009	0.023	0.054	-0.047	-0.101	-0.013	0.059	0.015	0.027	-0.041	0.002	0.024	-0.16	0.019	0.016	0.071	-0.253 (active)
POLR2E (UniProt P19388)	0.022	0.021	0.038	0.057	-0.054	0.007	0.013	-0.02	-0.01	0.011	-0.106	-0.012	0.218	-0.041	-0.061	0.081	0.065	0.108	-0.055	-0.014
PRKAA1 isoform 2 (UniProt Q13131)	0	0.026	0.084	0.045	0.018	0.013	0.012	-0.051	-0.034	0.012	0.046	-0.006	-0.343 (active)	-0.003	-0.009	-0.025	-0.014	-0.014	0.022	0.019
PSMD6 (UniProt Q15008)	-0.024	-0.041	-0.042	0.017	-0.056	-0.007	0.09	0.053	0.002	0.016	-0.037	-0.036	0.081	0.087	0.05	0.038	-0.221 (active)	0.047	0.028	0.012
PRPF38A (UniProt Q8NAV1)	-0.032	0.035	-0.01	0.049	0	-0.046	0	-0.08	0.008	0.018	0.011	-0.051	-0.237 (active)	0.03	0.012	-0.029	0.005	0.027	0.045	-0.014
PFDN1 (UniProt O60925)	-0.018	0.012	0.263	0.07	0.056	0.063	0.137	0.047	-0.091	-0.057	-0.187	-0.119	-0.002	-0.141	-0.031	0.062	-0.13	-0.175	-0.021	0.254
PTPN12 (UniProt Q05209)	0.005	-0.007	-0.011	0.004	0.022	0.101	-0.021	-0.036	-0.039	-0.05	-0.011	-0.008	0.264 (active)	0.004	0.039	-0.101	0.057	0.045	-0.004	0.004
PSPC1 (UniProt Q8WXF1)	-0.024	0.014	-0.036	0.043	-0.008	0.004	-0.101	-0.141	-0.033	-0.061	-0.097	0.002	-0.201	-0.012	-0.024	-0.18	0.048	-0.02	-0.042	0.15
PSMD13 (UniProt Q9UNM6)	-0.091	-0.026	-0.076	0.002	-0.02	0.013	-0.002	0.044	-0.008	-0.069	-0.048	-0.039	0.048	-0.021	0	0.009	-0.265 (active)	0.09	0.049	0.032
PC (UniProt P11498)	-0.037	0.101	0.117	0.056	0.047	-0.042	0.042	0.031	-0.022	0.012	-0.024	0.04	-0.151	-0.02	-0.038	0.183	-0.037	-0.016	-0.081	0.15
PRKAR2A (UniProt P13861)	-0.002	0.013	-0.024	0.062	0.082	-0.005	-0.021	-0.004	-0.177	-0.486 (active)	0.006	0.013	-0.696 (active)	0.047	-0.036	-0.002	-0.023	0.074	-0.06	0.058
PDPK1 (UniProt O15530)	0.02	0.083	0.026	0.064	0.068	-0.029	0.045	0.007	0.087	0.028	0.019	-0.043	-0.346 (active)	-0.067	-0.087	-0.134	0.015	0.001	0.035	0.027
